About 79,000 compounds went through this panel and 15% of them were active in at least one assay; those are over-represented in the sample as a whole. Activity calls are given as the source filed them. Cut-off read from the data, not from the text of the source: active = growth inhibition above about 70%; inactive = the rest.

This test can be described thus: NCI Yeast Anticancer Drug Screen. Data for the bub3 strain (AID 167). The note with it: S. cerevisiae bub3 mutant strain, at 5.0 µM (retest, dose inferred, filed as 0.5), stronger effect = higher value. The method, boiled down: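 Screening used yeast with an engineered genetic alteration affecting cell cycle control. Compound-exposed cultures were compared with vehicle cultures, and reduced growth was taken as inhibition.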
Consider `CCc1ccc(/C(C)=N/NC(N)=S)cc1`, for which the growth inhibition is -9% (inactive).

Regarding `CC(C)/C=C1\CCOC1=O`, the growth inhibition was -3% (inactive).

For the compound `COc1c(C(=O)/C(=N/Nc2ccccc2)C(C)=O)c(O)c(OC)c2occc12`, the growth inhibition was -32% (inactive).

Turning to `COc1ccc(CC/C(=N/O)c2ccccc2)cc1`, the growth inhibition is 1% (inactive).

For the compound `CCOC(=O)C1(C#N)C(c2ccccc2)C1(C#N)C#N` (stereo not drawn), the growth inhibition was 14% (inactive).

For the compound `COc1ccc(OC)c(/C=C/NC=O)c1`, the growth inhibition was -1% (inactive).

For the compound `CC(=O)Oc1ccc(-c2ccc(Br)cc2)cc1`, the growth inhibition is 20% (inactive).

Consider `COC(=O)/C(C#N)=C/c1cc(OC)c(O)cc1Br`, for which the growth inhibition was 46% (inactive).

With `CCC(C1SC(=S)NC1=O)C1SC(=S)NC1=O` (stereo not drawn), the growth inhibition is -4% (inactive).

For the compound `CCC(C)c1ccc(O)c(C(C)c2ccccc2)c1` (stereo not drawn), the growth inhibition was 15% (inactive).

Consider `C/C(=N\NC(=S)N1CCN(c2ccccc2)CC1)c1nccs1`, for which the growth inhibition was 63% (inactive).

As to `COc1ccc2c(C(=O)c3ccccc3)c3[n+](cc2c1OC)CCc1cc2c(cc1-3)OCO2`, the growth inhibition was -4% (inactive).

Regarding `Cc1cccc(C[N+](C)(C)CCCO)c1C`, the growth inhibition is 0% (inactive).

For `c1ccc(N=C2SC3=NCCN3C2=Nc2ccccc2)cc1`, the growth inhibition was -11% (inactive).

For the compound `Cc1ccc(SCc2ccccc2Cl)nn1`, the growth inhibition is 6% (inactive).

For `CCCc1cc(=O)oc2c3c(c4c(c12)OC(C)(C)CC4)O[C@H](C)[C@H](C)C3=O`, the growth inhibition was -18% (inactive).

With `CC1(C)COC(c2cccc(C(O)c3ccc(Cl)cc3)c2)=N1` (stereo not drawn), the growth inhibition was -21% (inactive).

Turning to `CCOC(=O)c1cc(NC(=O)c2cc(NC(=O)c3cc(NC(=O)c4c(-c5ccccc5)noc4C)cn3C)cn2C)cn1C`, the growth inhibition was -4% (inactive).

(Values after PubChem BioAssay (NCI).)
